# Source: PubChem
# MCF10A rereplic – inducers of DNA re-replication in MCF 10A breast cells | MCF 10A DNA re-replication, Hoechst nuclear intensity, 48 h | Potency, µM (top dose mostly 46.1 µM), without a hit: at the highest dose activity, positive = re-replication, hits mostly activators | actives 2.9% (n = 350,000); further: % of control where 0% means no effect; nearly all actives have a fitted effect of over 50% in size
# KB-V1 MDR tox – kills drug-selected multidrug resistant KB-V1 cells; KB-V1 MDR cells viability, CellTiter-Glo, 72 h; actives 3.4% (n = 400,000); Potency, µM (titrated, usually from 46.1 µM), actives largely listed as cytotoxic; further: on the % scale 0 is the no-effect control and ±100 the full control effect; nearly all actives have a fitted effect of over 60% in size
#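 Cytotoxicity toward P-gp-expressing KB-V1 cells was determined as loss of CellTiter-Glo luminescence after 72 h at 37 degrees C. Compounds were tested in quantitative HTS format across a concentration range, with curves fitted to normalized data.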
# SW480 rerep – inducers of DNA re-replication in SW480 colon cancer cells; actives 1.8% (n = 340,000); Potency, µM (doses to about 46.1 µM), for the others: at the top dose re-replication activation, most hits filed as activators; SW480 DNA re-replication, Hoechst DNA content imaging, 48 h; further: % of control where 0% means no effect; nearly all actives have a fitted effect of over 55% in size
#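 Per well, 250 cells were exposed to pinned compound for 48 hr. Nuclear DNA was visualised with Hoechst (40 min, 37 C) and total object intensity recorded by fluorescence scanning.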
# HT1080 IDH1KD tx – toxicity to HT-1080 IDH1 knockdown cells (counter line); HT-1080 IDH1 knockdown viability, ATP luminescence, 48 h; Potency, µM (titrated, usually from 46.1 µM), inactives show at the highest dose activity, negative = toxicity, hits mostly cytotoxic; actives 2% (n = 360,000); AID 686971;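 further: 0% = DMSO wells and -100% = cell-free medium wells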
#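 % activity derives from luminescence (CellTiter-Glo), normalised to DMSO and no-cell wells. HT-1080-IDH1KD cells, 750/well, had 48 h compound exposure at 37 °C.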
# HT1080NT lethal – kills 2HG-producing HT-1080-NT fibrosarcoma cells; HT-1080-NT fibrosarcoma viability, CellTiter-Glo ATP luminescence, 48 h; Potency, µM (series often up to 46.1 µM), for the others: at the top dose activity, negative = less viability, usual class: cytotoxic; AID 686970; actives 1.6% (n = 360,000);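 further: NT is the 2HG producing partner of a matched IDH1 knockdown line; 0% = DMSO-treated cells and -100% = media-only wells without cells; nearly all actives have a fitted effect of over 55% in size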
#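 HT-1080-NT; 750 cells/well; 5% FBS RPMI; 48 h compound, 37 degrees C; CellTiter-Glo luminescence; curve fitting and curve-class assignment.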
# KB-3-1 cytotox – kills parental KB-3-1 adenocarcinoma cells. KB-3-1 viability, CellTiter-Glo ATP luminescence, 72 h. AID 1347075. actives 1.4% (n = 400,000). Potency, µM (top dose mostly 46.1 µM), actives largely listed as cytotoxic; further: on the % scale 0 is the no-effect control and ±100 the full control effect; nearly all actives have a fitted effect of over 60% in size
#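 Cells are dispensed, compounds pinned in, plates held at 37 °C for 72 h, then CellTiter-Glo is added and luminescence read after 10 minutes. Cell line: parental KB-3-1 in phenol-red-free DMEM, 10% FBS.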
# Active calls of the source: *; i = inactive; ? = inconclusive; nt = no result given; [ ] = remark or other dose. Compounds with a hit are over-represented: about 8% of the library has one in this group of screens. The call rests on the fitted dose curve; in most records, active means well fitted curve in the direction sought with a large enough effect; inconclusive means small, poorly fitted or top-dose-only effect, or another doubt; inactive means no such curve, though single readings can be large; an effect the other way counts as inactive or inconclusive. Potency means the concentration at half of the fitted maximal effect.
SMILES,MCF10A rereplic,KB-V1 MDR tox,SW480 rerep,HT1080 IDH1KD tx,HT1080NT lethal,KB-3-1 cytotox
Cc1nn(-c2ccccc2)c2c1C(c1ccc([N+](=O)[O-])cc1)N1C(=N2)C(=O)Nc2ccccc21 (centres undefined),-4.5%,18.4µM*,-5.2%,-25.1%,-16.8%,23.1µM*
Cn1cc([N+](=O)[O-])c(C(=O)Nc2nccs2)n1,4.61µM*,i,?,?,?,i
Cc1ccc(S(=O)(=O)c2c(N)n(Cc3ccco3)c3nc4ccccc4nc23)cc1C,14.6µM*,23.1µM*,?,?,?,?
CCOC(=O)N1CCN(C(=O)CCc2ccc(S(=O)(=O)NCCc3ccccc3)cc2)CC1,0.8%,16.4µM*,-8.2%,-18.2%,-7.5%,i
CCOC(=O)c1sc(NC(=O)c2ccc(S(=O)(=O)N3CCOCC3)cc2)nc1-c1ccccc1,5.6%,i,18.4µM*,-10.4%,-13.7%,i
CC(C)(C)NC(=O)C(c1ccnc2ccccc12)n1c(=O)c(-c2cc3ccccc3[nH]2)nc2ccccc21 (centres undefined),nt,?,nt,23.1µM*,20.6µM*,?
Cc1ccccc1NC(=O)N1c2ccccc2CC1C (centres undefined),4.9%,i,-11.2%,4.7%,3.7%,i
N#C/C(=C\C=C\c1ccccc1[N+](=O)[O-])C(=O)NCc1ccccc1,3.66µM*,?,20.6µM*,?,-24.5%,16.4µM*
COc1ccc(-n2c(Cc3cccn3C)nnc2SCC(=O)NCc2ccc(F)cc2)cc1,5.4%,?,-2.4%,5.8%,11.3%,i
COc1cc2oc3cc(C#Cc4ccc(N)cc4)ccc3c(=O)c2cc1OC,9.2µM*,i,9.2µM*,-13.6%,-19.0%,i
Cc1nc(SCc2nc3ccc(Cl)cc3[nH]2)c2oc3ccccc3c2n1,?,i,24.8%,nt,nt,i
O=P(O)(O)OC[C@H]1O[C@](O)(COP(=O)(O)O)[C@@H](O)[C@@H]1O,0.0%,nt,3.5%,nt,nt,nt
CSCCC(NS(=O)(=O)c1ccc2c(c1)oc(=O)n2C)C(=O)NCCc1ccc(C)cc1 (centres undefined),nt,i,nt,nt,nt,i
Cc1ccc(S(=O)(=O)c2c(C)cc(C)nc2Cl)cc1,0.8%,13µM*,-5.2%,-1.1%,0.4%,i
CCCCSc1nnc2c(n1)OC(c1ccc(Br)s1)N(C(C)=O)c1ccccc1-2 (centres undefined),nt,i,nt,nt,nt,i
O=C(Nc1ccc([N+](=O)[O-])cc1)Nc1ccon1,5.8µM*,6.51µM*,?,0.731µM*,1.16µM*,0.581µM*
COc1ccc(-c2csc(N(CCCN(C)C)C(=O)c3ccccc3Cl)n2)cc1,?,?,?,18.4µM*,20.6µM*,16.4µM*
CCc1ccc(NC(=O)Cn2c(=O)c3cc(Cl)ccc3n3nncc23)cc1,nt,i,nt,nt,nt,i
COc1ccccc1C(=O)Nc1cc2c(cc1N1CCCCC1)n(C)c(=O)n2C,nt,i,nt,nt,nt,i
CCc1c(C)nc2ncnn2c1NCCc1ccc(OC)cc1,2.51µM*,?,5.62µM*,3.55µM*,6.31µM*,5.62µM*
CC(=O)Nc1ccc(NS(=O)(=O)c2ccc(-c3cnc(C4CC4)o3)cc2)cc1,5.6%,i,3.7%,-6.1%,-9.0%,i
CNc1ncc(-c2nnnn2-c2ccccc2)c(-c2ccccc2)n1,?,20.6µM*,14.6µM*,-17.9%,-2.0%,i
CC1(C(=O)NCc2ccccc2Br)CCN1Cc1ccc(-c2ccccc2)o1 (centres undefined),nt,20.6µM*,nt,?,?,5.17µM*
COc1ccc(-c2csc(N(CCCN(C)C)C(=O)c3ccc(F)cc3)n2)cc1,-0.3%,?,1.3%,?,-21.5%,i
